ssDAF-12 act = S. stercoralis DAF-12 nuclear receptor activators, primary screen, cell-based, luminescence, HEK293, GRIP1 co-expression, lit1-tk-luc; 1% of 370,000 active; HEK293 ssDAF-12/GRIP1 lit1-tk-luc reporter; % of 3 µM dafachronic acid response; activation, % at 6.8 µM;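 active means activation above the mean over all tested compounds plus 3 SD, cut at about 0.9% in these data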
hgDAF12 agonist = H. glycines DAF-12 receptor agonists, primary screen, cell-based, luminescence, HEK293, GAL4 fusion, UAS-luciferase. activation, % at 6.8 µM. HEK293 GAL4-hgDAF12 UAS-luciferase reporter, agonist luminescence; normalized to butyrate control. 1.8% of 370,000 active. Nuclear hormone receptor DAF-12 (Heterodera glycines), GAL4 fusion;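 active means activation above a cutoff set at the mean of all screened compounds plus 3 SD, cut at about 10% in these data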
DAX1 inh-1 = DAX1 (NR0B1) inhibitors, primary screen, cell-based, HEK293, Gal4-DAX1, luciferase luminescence; Nuclear receptor subfamily 0 group B member 1 (Homo sapiens), P51843; HEK293 Gal4-DAX1 luciferase reporter; inhibition, % at 6.75 µM; 0.99% of 340,000 active; AID 504766, 2011;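 active means inhibition above the mean over all tested compounds plus 3 SD, cut at about 4.2% in these data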;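 further: inhibition shows as a rise in luminescence from relieved DAX1 repression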
AHR activator = AHR activators, primary screen, cell-based, luminescence, luciferase reporter, human | AHR-responsive luciferase reporter cells | activation, % at 5 µM | 2.5% of 320,000 active | Aryl hydrocarbon receptor (Homo sapiens), P35869; in the data active means activation above about 47%
Target sequence (P35869 whole entry, looked up): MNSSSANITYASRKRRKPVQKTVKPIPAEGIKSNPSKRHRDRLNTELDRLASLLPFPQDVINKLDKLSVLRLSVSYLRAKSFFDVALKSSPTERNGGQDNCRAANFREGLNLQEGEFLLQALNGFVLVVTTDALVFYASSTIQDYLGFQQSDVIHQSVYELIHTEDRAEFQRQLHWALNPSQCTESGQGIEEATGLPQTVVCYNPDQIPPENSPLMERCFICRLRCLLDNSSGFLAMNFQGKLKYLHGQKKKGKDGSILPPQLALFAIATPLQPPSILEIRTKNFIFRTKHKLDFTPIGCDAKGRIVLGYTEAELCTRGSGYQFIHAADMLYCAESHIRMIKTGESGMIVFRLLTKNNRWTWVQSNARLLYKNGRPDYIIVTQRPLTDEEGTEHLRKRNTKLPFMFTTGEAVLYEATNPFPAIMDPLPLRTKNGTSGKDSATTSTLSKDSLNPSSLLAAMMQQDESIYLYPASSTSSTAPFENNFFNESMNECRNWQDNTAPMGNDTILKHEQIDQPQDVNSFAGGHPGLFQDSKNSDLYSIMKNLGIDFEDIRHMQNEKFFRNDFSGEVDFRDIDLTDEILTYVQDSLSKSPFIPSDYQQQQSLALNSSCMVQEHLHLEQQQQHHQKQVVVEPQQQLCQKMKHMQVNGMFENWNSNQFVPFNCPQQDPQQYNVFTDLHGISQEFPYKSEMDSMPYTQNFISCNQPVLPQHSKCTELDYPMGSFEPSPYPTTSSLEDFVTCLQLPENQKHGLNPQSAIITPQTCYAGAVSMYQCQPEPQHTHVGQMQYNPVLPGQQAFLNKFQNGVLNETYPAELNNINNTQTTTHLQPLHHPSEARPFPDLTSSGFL
hcDAF-12 act = H. contortus DAF-12 nuclear receptor activators, primary screen, cell-based, luminescence, HEK293, lit1-tk-luc reporter; HEK293 hcDAF-12 lit1-tk-luc reporter; 0% DMSO, 100% Δ7-dafachronic acid; activation, % at 6.8 µM; 1.4% of 370,000 active;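 active means activation above the mean of all tested compounds plus 3 SD, cut at about 5.5% in these data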
DAX1 inh-2 = DAX1 (NR0B1) inhibitors on StAR promoter, primary screen, cell-based, luminescence, SF-1 (NR5A1), full-length DAX-1; HEK293T StAR-luciferase reporter, SF-1/DAX-1 repression relief; AID 652010, 2013; inhibition, % at 6.8 µM; 1.1% of 370,000 active;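 active means inhibition above the mean over all tested compounds plus 3 SD, cut at about 3.6% in these data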;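 further: higher inhibition means more luminescence from relief of DAX-1 repression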
Each line names hits and unclear results; the compound was inactive in the other large screens. Most compounds without a hit are left out; they make up all but 5.7% or so of the library.

C=CCN1C(=O)[C@@H](CC(=O)NCCCC)[C@]2(C(=O)OC)CCCCC=C12	none (no result: DAX1 inh-1, AHR activator)
CCOC(=O)CSc1nnc(Cn2c(=O)sc3ccccc32)n1C	DAX1 inh-1 5.8
C=CCN1C(=O)c2ccc(C(=O)N3CCN(S(=O)(=O)c4cc(C)ccc4C)CC3)cc2C1=O	none
CC(NCc1ccco1)C(=O)N1CCCC1 (configuration not stated)	none (no result: DAX1 inh-1, AHR activator)
COC(=O)N/N=C/c1cn(Cc2ccc(Cl)cc2Cl)c2ccccc12	AHR activator 71
CS(=O)(=O)N(CC(=O)NCc1ccco1)c1cccc([N+](=O)[O-])c1	none
Cn1ccnc1SCC(=O)n1c2c(c3ccccc31)CCCC2	AHR activator 72
CCOC(=O)c1cn2nc(N3CCCC3)ccc2n1	hcDAF-12 act 6.0
O=C1OCC/C1=C\c1ccc2c(c1)OCO2	none
C=CCn1cccc(C(=O)Nc2ccc(N(C)C)cc2)c1=O	hgDAF12 agonist 10.6
c1csc(-c2nc3ccccc3s2)c1	DAX1 inh-1 4.6
COc1cc(CN2CCC(n3nccc3NC(=O)c3ccccc3OC)CC2)ccc1F	none
CCCc1nc2c(C)cc(C)cc2c(N)c1CC	AHR activator 47
O=S(=O)(NCC(c1ccco1)N1CCc2ccccc2C1)c1ccc(Br)cc1 (configuration not stated)	DAX1 inh-2 3.7
CCCCNC(=O)c1nc(-c2cccs2)oc1-c1ccc(Cl)cc1	ssDAF-12 act 0.9 (no result: DAX1 inh-1, AHR activator)
COc1ccc(C2=Cc3ccc(OC(C)=O)cc3OC2)cc1	DAX1 inh-1 5.5 (no result: AHR activator)
O=C1N=C(N2CCOCC2)S/C1=C\c1ccc(-c2ccccc2Cl)o1	AHR activator 50
Cc1ccc(S(=O)(=O)Nc2cc3c(C(=O)Nc4ccccc4)c(C)oc3c3ccccc23)cc1	AHR activator 64
Cc1ccccc1C(=O)NC1CCN(CC(=O)NCc2cccs2)CC1	DAX1 inh-1 5.2
Cc1cc(CN(C)C(=O)CC2C(=O)NCCN2Cc2c(F)cccc2Cl)on1 (configuration not stated)	none
CCOCCCN1C(=O)CN(C2CCC(C)CC2)C(=O)C1c1ccc(C)cc1 (configuration not stated)	none
COc1ccc(/C=C/c2nc(-c3ccccc3)cc(=O)[nH]2)cc1	AHR activator 76
O=C(Cn1cnc2ccccc21)N/N=C/c1ccccc1	none
CCN(C(=O)COC(=O)c1ccc(=O)n(Cc2ccccc2)n1)C1CCCCC1	none
COc1ccccc1NC(=O)OC(C)c1ccc(Cl)cc1 (configuration not stated)	DAX1 inh-1 4.5, AHR activator 75
O=C(N/N=C\c1ccc(Sc2ccccn2)o1)c1cccc(Br)c1	AHR activator 61
COc1ccccc1NC(=O)C1CCN(c2ncnc3c2nc2n3CCCCC2)CC1	none
Cn1ccc2c(-c3ccc4c(c3)OCCO4)cc3c(c21)C1CCC3C1 (configuration not stated)	none (no result: DAX1 inh-1, AHR activator)
CNC(=O)c1ccsc1NC(=O)c1ccccc1	AHR activator 49
CC(=O)Nc1ccc2nc(-c3cccn3C)[nH]c2c1	none
COC(=O)[C@@H](Cc1ccccc1)NC(=O)NCCc1ccc(OC)c(OC)c1	DAX1 inh-1 4.3
C(=C\c1ccccn1)/c1ccncc1	none
CC(C)(CC(=O)O)CC(=O)Nc1ccc2c(c1)ncn2CCc1ccccc1	DAX1 inh-1 4.5
Cc1cc(-c2cccc([N+](=O)[O-])c2)nc2ccccc12	none
COc1ccc(-c2[nH]ncc2N=Nc2cc(C)cc(C)c2)cc1	AHR activator 66
Cc1ccc2nsnc2c1NC(=O)c1cccnc1Cl	ssDAF-12 act 10
CCc1ccc(C(=O)Nc2ccc(C)c(NS(C)(=O)=O)c2)cc1	AHR activator 65 (no result: DAX1 inh-1)
Cc1cccc(/C=C2\Sc3ccc(C(=O)N4CCC(C)CC4)cc3N(C)C2=O)c1	none
CCCCCCCn1c(NC(=O)CC)nc2ccccc21	none
Cc1cc(C)c2c(c1)c1nnc(SCCN3CCCCC3)nc1n2C	ssDAF-12 act 1.6, hcDAF-12 act 6.1 (no result: AHR activator)
CCOc1ccc(Nc2nc(C)cc(C)c2C#N)cc1	AHR activator 79.7
O=C(/C=C/c1c(Cl)nc2ccccn12)N1CCN(c2ccccc2F)CC1	none
CCCCOCC1CN(CCCC)S(=O)(=O)c2c(cccc2N(C)S(=O)(=O)c2ccc(C)cc2)O1 (configuration not stated)	none (no result: DAX1 inh-1, AHR activator)
COc1ccc(-c2oc3ccc(N4CCOCC4)cc3c2C#CC2(O)CCCCC2)cc1	AHR activator 69
c1ccc(N=NN2CCOCC2)cc1	none (no result: AHR activator)
CN(C)Cc1c(C(C)(C)O)[nH]c2cc(F)ccc12	none (no result: DAX1 inh-1, AHR activator)
CCCCCCn1cc(CN(C)C2CN(Cc3cn(CCCCCC)nn3)S(=O)(=O)C2)nn1 (configuration not stated)	none (no result: DAX1 inh-1, AHR activator)
Cc1ccc(Nc2cc(C)nc(N3CCOCC3)n2)cc1	hcDAF-12 act 5.7
O=C(NCC(=O)N(CC1CCCO1)C(C(=O)NC1CCCCC1)c1cccnc1)c1cccs1 (configuration not stated)	DAX1 inh-1 5.0
O=C(c1ccncc1)N1CCN(S(=O)(=O)c2cccc(Cl)c2)CC1	none
CC1=NN(C(N)=S)C(=O)C1N=Nc1ccc(S(N)(=O)=O)cc1 (configuration not stated)	none
O=C(NNC(=O)c1sccc1-n1cccc1)c1cccs1	AHR activator 47.1
Cc1cc(=O)c2ccccc2n1CC(=O)NCc1ccccc1	none
CCc1ccccc1NC(=O)c1cc2sccc2n1C	AHR activator 64
COc1cc(NC(=O)c2cc(C(C)C)on2)c(OC)cc1Cl	AHR activator 74
COC(=O)c1cc2c(c3c4ccccc4n(S(=O)(=O)c4ccc(OC)cc4)c13)C(=O)N(Cc1ccccc1OC)C2	none (no result: DAX1 inh-1, AHR activator)
COc1cccc(/C=N/N2CCOCC2)c1O	none
Cn1cnnc1SCC(=O)NCCC(c1ccccc1)c1ccccc1	none
O=C(O)CC(NC(=O)C12CC3CC(CC(C3)C1)C2)c1cccc([N+](=O)[O-])c1 (configuration not stated)	none
CCCCC(=O)Nc1ccc(Br)cn1	none
